According to PubChem BioAssay AID1159580 (chemical genetic matrix, 2015):
In all, about 5,500 compounds went through this assay and about 2,000 (36%) were called active. Another 18% or so got no clear call; they are omitted. No stated cut-off is given here; in the data, active means normalized growth mostly below about 0.91 (no sharp cut-off); inconclusive means no clear call, values can overlap the other calls; inactive means mostly above about 0.92. This is one part of the list.

Assay: chemical genetic growth profiling, strain panel (AID 1159580);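 further: tested at 20 µM; growth read once vehicle control cultures reached saturation at 30 °C; 1 = growth at the plate median or of vehicle wells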
Settings: growth OD
[1] = S. cerevisiae deletion strains, locus YDL101C, strain DUN1, stronger effect = lower value
[2] = S. cerevisiae deletion strains, locus YHR030C, strain SLT2, stronger effect = lower value

Measured: normalized growth

N/C(=N/OS(=O)(=O)c1ccc(Cl)cc1)c1ccc(C(F)(F)F)cc1
inactive: S. cerevisiae deletion strains, locus YAL013W, strain DEP1, stronger effect = lower value 0.957 | S. cerevisiae deletion strains, locus YBR229C, strain ROT2, stronger effect = lower value 0.978 | S. cerevisiae deletion strains, locus YCL061C, strain MRC1, stronger effect = lower value 0.946 | [1] 0.958 | S. cerevisiae deletion strains, locus YDL134C, strain PPH21, stronger effect = lower value 0.978 | S. cerevisiae deletion strains, locus YDR150W, strain NUM1, stronger effect = lower value 0.96 | S. cerevisiae deletion strains, locus YEL061C, strain CIN8, stronger effect = lower value 0.997 | S. cerevisiae deletion strains, locus YGR078C, strain PAC10, stronger effect = lower value 0.971 | [2] 0.915 | S. cerevisiae deletion strains, locus YHR087W, strain rtc3, stronger effect = lower value 1.01 | S. cerevisiae deletion strains, locus YJR043C, strain POL32, stronger effect = lower value 0.97 | S. cerevisiae deletion strains, locus YJR075W, strain HOC1, stronger effect = lower value 0.955 | S. cerevisiae deletion strains, locus YKL190W, strain CNB1, stronger effect = lower value 0.981 | S. cerevisiae deletion strains, locus YLR039C, strain RIC1, stronger effect = lower value 0.969 | S. cerevisiae deletion strains, locus YLR058C, strain SHM2 (second series), stronger effect = lower value 0.976 | S. cerevisiae deletion strains, locus YLR085C, strain ARP6, stronger effect = lower value 0.968 | S. cerevisiae deletion strains, locus YLR262C, strain YPT6, stronger effect = lower value 0.999 | S. cerevisiae deletion strains, locus YML094W, strain GIM5, stronger effect = lower value 0.985 | S. cerevisiae deletion strains, locus YMR219W, strain ESC1, stronger effect = lower value 0.99 | S. cerevisiae deletion strains, locus YMR263W, strain SAP30, stronger effect = lower value 0.991 | S. cerevisiae deletion strains, locus YNL153C, strain GIM3, stronger effect = lower value 0.976 | S. cerevisiae deletion strains, locus YNL298W, strain CLA4 (second series), stronger effect = lower value 0.943 | S. cerevisiae deletion strains, locus YNL322C, strain KRE1, stronger effect = lower value 0.967 | S. cerevisiae deletion strains, locus YNR030W, strain Alg12, stronger effect = lower value 0.971 | S. cerevisiae deletion strains, locus YOL006C, strain TOP1, stronger effect = lower value 0.897 | S. cerevisiae deletion strains, locus YPL055C, strain LGE1, stronger effect = lower value 1.02 | S. cerevisiae deletion strains, locus YPL241C, strain CIN2, stronger effect = lower value 0.965 | S. cerevisiae deletion strains, locus YPR135W, strain CTF4, stronger effect = lower value 0.847 | S. cerevisiae strains, strain wild type, stronger effect = lower value 0.973

N/C(CSc1ncccc1C(F)(F)F)=N/OC(=O)Nc1cccc(Cl)c1
inactive: S. cerevisiae deletion strains, locus YAR019C, strain CDC15, stronger effect = lower value 1 | S. cerevisiae deletion strains, locus YBL105C, strain PKC1, stronger effect = lower value 0.995 | S. cerevisiae deletion strains, locus YBR135W, strain CKS1, stronger effect = lower value 0.969 | S. cerevisiae deletion strains, locus YBR136W, strain MEC1, stronger effect = lower value 0.995 | S. cerevisiae deletion strains, locus YBR160W, strain CDC28, stronger effect = lower value 0.995 | S. cerevisiae deletion strains, locus YDL017W, strain CDC7, stronger effect = lower value 0.996 | S. cerevisiae deletion strains, locus YDL028C, strain MPS1, stronger effect = lower value 0.988 | [1] 0.993 | S. cerevisiae deletion strains, locus YDL108W, strain KIN28, stronger effect = lower value 0.996 | S. cerevisiae deletion strains, locus YDL132W, strain cdc53, stronger effect = lower value 0.98 | S. cerevisiae deletion strains, locus YDL214C, strain PRR2, stronger effect = lower value 0.877 | S. cerevisiae deletion strains, locus YDR052C, strain DBF4, stronger effect = lower value 1 | S. cerevisiae deletion strains, locus YDR054C, strain cdc34, stronger effect = lower value 0.987 | S. cerevisiae deletion strains, locus YDR226W, strain ADK1, stronger effect = lower value 0.983 | S. cerevisiae deletion strains, locus YDR477W, strain SNF1, stronger effect = lower value 0.857 | S. cerevisiae deletion strains, locus YER123W, strain YCK3, stronger effect = lower value 0.724 | S. cerevisiae deletion strains, locus YER133W, strain GLC7, stronger effect = lower value 0.82 | S. cerevisiae deletion strains, locus YFL009W, strain cdc4, stronger effect = lower value 0.996 | S. cerevisiae deletion strains, locus YFL029C, strain CAK1, stronger effect = lower value 0.992 | S. cerevisiae deletion strains, locus YFR003C, strain YPI1, stronger effect = lower value 0.995 | S. cerevisiae deletion strains, locus YFR019W, strain FAB1, stronger effect = lower value 0.946 | S. cerevisiae deletion strains, locus YFR028C, strain CDC14, stronger effect = lower value 0.991 | S. cerevisiae deletion strains, locus YGR040W, strain KSS1, stronger effect = lower value 0.881 | S. cerevisiae deletion strains, locus YGR052W, strain FMP48, stronger effect = lower value 0.793 | S. cerevisiae deletion strains, locus YGR092W, strain DBF2, stronger effect = lower value 0.836 | S. cerevisiae deletion strains, locus YHR079C, strain IRE1, stronger effect = lower value 0.788 | S. cerevisiae deletion strains, locus YHR082C, strain KSP1, stronger effect = lower value 0.946 | S. cerevisiae deletion strains, locus YHR205W, strain SCH9, stronger effect = lower value 0.875 | S. cerevisiae deletion strains, locus YIL147C, strain SLN1, stronger effect = lower value 0.995 | S. cerevisiae deletion strains, locus YJL095W, strain BCK1, stronger effect = lower value 0.618 | S. cerevisiae deletion strains, locus YJL128C, strain PBS2, stronger effect = lower value 0.967 | S. cerevisiae deletion strains, locus YJL157C, strain FAR1, stronger effect = lower value 0.94 | S. cerevisiae deletion strains, locus YJR016C, strain ILV3, stronger effect = lower value 0.989 | S. cerevisiae deletion strains, locus YJR066W, strain TOR1 (second series), stronger effect = lower value 0.71 | S. cerevisiae deletion strains, locus YJR066W, strain TOR1, stronger effect = lower value 0.841 | S. cerevisiae deletion strains, locus YKL048C, strain ELM1, stronger effect = lower value 0.977 | S. cerevisiae deletion strains, locus YKL067W, strain YNK1, stronger effect = lower value 0.897 | S. cerevisiae deletion strains, locus YKL101W, strain HSL1, stronger effect = lower value 0.911 | S. cerevisiae deletion strains, locus YKL193C, strain SDS22, stronger effect = lower value 0.987 | S. cerevisiae deletion strains, locus YKL203C, strain TOR2, stronger effect = lower value 0.93 | S. cerevisiae deletion strains, locus YLR133W, strain CKI1, stronger effect = lower value 0.926 | S. cerevisiae deletion strains, locus YLR403W, strain SFP1, stronger effect = lower value 0.904 | S. cerevisiae deletion strains, locus YML070W, strain DAK1, stronger effect = lower value 0.837 | S. cerevisiae deletion strains, locus YMR001C, strain CDC5, stronger effect = lower value 0.994 | S. cerevisiae deletion strains, locus YMR205C, strain PFK2 (second series), stronger effect = lower value 0.916 | S. cerevisiae deletion strains, locus YMR277W, strain FCP1, stronger effect = lower value 0.988 | S. cerevisiae deletion strains, locus YNL006W, strain LST8, stronger effect = lower value 1 | S. cerevisiae deletion strains, locus YNL020C, strain ARK1, stronger effect = lower value 0.919 | S. cerevisiae deletion strains, locus YNL161W, strain CBK1, stronger effect = lower value 0.986 | S. cerevisiae deletion strains, locus YNL207W, strain RIO2, stronger effect = lower value 0.988 | S. cerevisiae deletion strains, locus YNL222W, strain SSU72, stronger effect = lower value 0.997 | S. cerevisiae deletion strains, locus YNL307C, strain MCK1 (second series), stronger effect = lower value 0.923 | S. cerevisiae deletion strains, locus YOL078W, strain AVO1, stronger effect = lower value 0.994 | S. cerevisiae deletion strains, locus YOL136C, strain PFK27, stronger effect = lower value 0.916 | S. cerevisiae deletion strains, locus YOR061W, strain CKA2, stronger effect = lower value 0.931 | S. cerevisiae deletion strains, locus YOR119C, strain RIO1, stronger effect = lower value 0.885 | S. cerevisiae deletion strains, locus YOR231W, strain MKK1, stronger effect = lower value 0.749 | S. cerevisiae deletion strains, locus YOR329C, strain SCD5, stronger effect = lower value 0.986 | S. cerevisiae deletion strains, locus YPL031C, strain PHO85, stronger effect = lower value 0.836 | S. cerevisiae deletion strains, locus YPL153C, strain RAD53, stronger effect = lower value 0.717 | S. cerevisiae deletion strains, locus YPL204W, strain HRR25, stronger effect = lower value 0.78 | S. cerevisiae deletion strains, locus YPL209C, strain IPL1, stronger effect = lower value 0.99 | S. cerevisiae deletion strains, locus YPR025C, strain CCL1, stronger effect = lower value 0.988 | S. cerevisiae deletion strains, locus YPR106W, strain ISR1, stronger effect = lower value 0.984 | S. cerevisiae deletion strains, locus YPR111W, strain DBF20, stronger effect = lower value 0.974 | S. cerevisiae deletion strains, strain NNK1, stronger effect = lower value 0.99 | S. cerevisiae deletion strains, strain TSCII, stronger effect = lower value 0.991
active: [2] 0.582 | S. cerevisiae deletion strains, locus YLR113W, strain HOG1, stronger effect = lower value 0.819 | S. cerevisiae deletion strains, locus YNL183C, strain NPR1, stronger effect = lower value 0.384 | S. cerevisiae deletion strains, locus YPL256C, strain CLN2, stronger effect = lower value 0.845
